The nature of test [1]: Viability qHTS for spleen associated tyrosine kinase inhibitor (SYKi) naive MV4-11 cells (AID 1963823). Note: nearly all actives have a fitted effect of over 40% in size. Note: potency is the fitted concentration of half-maximal effect. In outline:
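CellTiter-Glo luminescence, 10 min room-temperature incubation, gave viability. Cells: naive MV4-11 (500/well), treated 72 hr at 37 C, 5% CO2.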
For orientation: qHTS replaces the single test concentration by a dilution series.

Test [2] can be described thus: Quantitative highthroughput screen to assess conditional lethalithy of SEM cells grown in RPMI1640 with unreated serum (RPMI+s) (AID 1963883).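 For Viability: 100% = DMSO wells and 0% = empty wells without cells.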 Note: nearly all actives have a fitted effect of over 35% in size. Note: potency is the fitted concentration of half-maximal effect. The method, boiled down:
(§1)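 Each medium arm—HPLM with 10% dialyzed FBS, or RPMI1640 with 5 mM glucose and 10% untreated or dialyzed FBS—was screened against an 11-point, 3-fold compound titration for 48 h at 37 °C, with CellTiter-Glo luminescence as endpoint.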

Test [3] in a line: Cellular viability qHTS for adrenocortical cancer (ACC) cell line NCI-H295R (AID 1963990). Note: nearly all actives have a fitted effect of over 60% in size. Note: potency is the fitted concentration of half-maximal effect. The method, boiled down:
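Adrenocortical carcinoma cells, suspended at 300 000 cells/mL in serum-free DMEM plus ITS, rested overnight before pin transfer of compound. After two days' incubation, ATP-dependent luminescence was recorded and curve-fitted.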

Test [4] is described as follows: Quantitative highthroughput screen to assess conditional lethalithy of NOMO1 cells grown in RPMI1640 with untreated serum (RPMI+s) (AID 1963876).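 Note: 100% = DMSO wells and 0% = empty wells without cells; nearly all actives have a fitted effect of over 35% in size.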 The method, boiled down: as §1
A short description of test [5]: Quantitative highthroughput screen to assess conditional lethalithy of NOMO1 cells grown in RPMI1640 with dialyzed fetal bovine serum (RPMI+ds) (AID 1963877).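 Note: series mostly up to about 46 µM; 100% = DMSO control wells and 0% = empty wells; nearly all actives have a fitted effect of over 30% in size.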 The method, boiled down:
as §1

Test [6] in a line: Quantitative highthroughput screen to assess conditional lethalithy of NOMO1 cells grown in Human Plasma-Like Medium with dialyzed fetal bovine serum (HPLM+ds) (AID 1963878).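 For Viability: 100% = DMSO wells and 0% = empty wells on each plate.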 Note: nearly all actives have a fitted effect of over 35% in size. Note: potency is the fitted concentration of half-maximal effect. In outline:
as §1

Test [7] in a line: Quantitative highthroughput screen to assess conditional lethalithy of P12 Ichikawa cells grown in RPMI1640 with dialyzed fetal bovine serum (RPMI+ds) (AID 1963880).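 Note: 100% = DMSO wells and 0% = empty wells on each plate; nearly all actives have a fitted effect of over 35% in size.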 As to conditions: Potency: P12-Ichikawa viability. The method, boiled down:
as §1

A short description of test [8]: Cellular viability qHTS for adrenocortical cancer (ACC) cell line SW-13 (AID 1963989).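 For activity (max response): cells grown in serum-free medium with ITS supplement; % is set by controls: 0 for no effect and ±100 for the full control effect.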 Note: nearly all actives have a fitted effect of over 65% in size. Note: potency is the fitted concentration of half-maximal effect. The note with it: SW-13 ACC cells viability, CellTiter-Glo, 48 h; activity (max response): active compounds read low. In outline: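 IC50 and maximal-response values come from four-parameter logistic fits of titration data. SW-13 cells in serum-free medium received compounds (up to 46 uM final) for 48 h before CellTiter-Glo luminescence.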

Test [9] in a line: Quantitative highthroughput screen to assess conditional lethalithy of P12 Ichikawa cells grown in RPMI1640 with untreated serum (RPMI+s) (AID 1963881).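 For Viability: series mostly up to about 46 µM; 100% = DMSO wells and 0% = empty wells without cells.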 Note: nearly all actives have a fitted effect of over 35% in size. Note: potency is the fitted concentration of half-maximal effect. The note with it: Potency: viability. The method, boiled down: as §1
Test [10] can be described thus: Viability qHTS for spleen associated tyrosine kinase inhibitor (SYKi) drug resistant MV4-11 cells (AID 1963824). Note: nearly all actives have a fitted effect of over 35% in size. Note: potency is the fitted concentration of half-maximal effect. In outline: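 CellTiter-Glo luminescence, read 10 min after reagent addition, reports viability after a 72 hr compound exposure. Cells are an MV4-11 line made resistant to SYK inhibition, seeded at 500 per well onto compound-containing plates.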
Test [11] in a line: Quantitative highthroughput screen to assess conditional lethalithy of SEM cells grown in RPMI1640 with dialyzed fetal bovine serum (RPMI+ds) (AID 1963884).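 For Viability: series mostly up to about 46 µM; 100% = DMSO control wells and 0% = empty wells without cells.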 Note: nearly all actives have a fitted effect of over 35% in size. Note: potency is the fitted concentration of half-maximal effect. The method, boiled down:
as §1

The nature of test [12]: Quantitative highthroughput screen to assess conditional lethalithy of P12 Ichikawa cells grown in Human Plasma-Like Medium with dialyzed fetal bovine serum (HPLM+ds) (AID 1963879). For Viability: series mostly up to about 46 µM. Note: nearly all actives have a fitted effect of over 35% in size. Note: potency is the fitted concentration of half-maximal effect. As to conditions: Potency: viability. In outline: as §1
Test [13] is described as follows: Quantitative highthroughput screen to assess conditional lethalithy of SEM cells grown in Human Plasma-Like Medium with dialyzed fetal bovine serum (HPLM+ds) (AID 1963882). The method, boiled down:
as §1

“And” between values parts separate entries of the source, which are not always exact repeats. Identical values can stand only once. Results filed as inconclusive are left out. Values without a mark were called inactive. The source made the active and inactive calls. Calls come from the whole dose curve; as a rule, active = well fitted curve in the direction sought with a large enough effect; inconclusive = small, poorly fitted or top-dose-only effect, or another doubt; inactive = no such curve, though single readings can be large; an effect the other way counts as inactive or inconclusive.

In the case of `O=C(Nc1ccncc1)C(=O)c1cn(Cc2ccc(Cl)cc2)c2ccccc12`, the figures for the Potency in [1], in test [2] and in [3] were 0.132 µM (active), 52.6 nM (active) and 126 nM (active), respectively.
For `C[C@](O)(COc1ccc(C#N)cc1)C(=O)Nc1ccc(C#N)c(C(F)(F)F)c1`, the results for the Potency in test [1] and in test [3] were 18.6 µM (active) and 17800 nM (active), respectively. Moreover, the Potency result in [4], in [5], in [6] and in [7] was “inactive” each time.
For the compound `C[C@@H]1CC[C@@]2(OC1)O[C@H]1C[C@H]3[C@@H]4CC=C5C[C@@H](O[C@@H]6O[C@H](CO)[C@@H](O[C@@H]7O[C@@H](C)[C@H](O)[C@@H](O)[C@H]7O)[C@H](O)[C@H]6O[C@@H]6O[C@@H](C)[C@H](O)[C@@H](O)[C@H]6O)CC[C@]5(C)[C@H]4CC[C@]3(C)[C@H]1[C@@H]2C`, the Potency is 1.66 µM (active) in test [1] and 3.55 µM (active) in [8].
As to `CCOP(=S)(OCC)Oc1ccc2c(C)c(Cl)c(=O)oc2c1`, the Potency result in [1] and in test [3] was “inactive” throughout. In test [8], the activity (max response) is 7.58%.
As for `C[C@@H]1C[C@@H]([C@H](O)CC2CC(=O)NC(=O)C2)C(=O)[C@@H](C)C1`, the Potency in [1] is 376 nM (active) and 417 nM (active); in [6] it was 1.18 µM (active); in test [9], 264 nM (active); in [2], 332 nM (active); in [8] it was 1.84 µM (active) and 1.78 µM (active); in test [3], 920 nM (active) and 1 µM (active).
For `C[C@]12CC[C@@H]3c4ccc(OC(=O)N(CCCl)CCCl)cc4CC[C@H]3[C@@H]1CC[C@@H]2O`, the Potency entry in [1], in test [10] and in [3] was “inactive” throughout.
Turning to `CCN(CC)C(=O)N[C@@H]1C=C2c3cccc4[nH]cc(c34)C[C@@H]2N(C)C1`, the Potency result in test [1] and in test [3] was “inactive” each time. In addition, in test [8], the activity (max response) is 5.3%.
For `NCCc1ccc(O)cc1`, the Potency entry in test [1] and in test [3] was “inactive” in each case. Besides, the activity (max response) in [8] was 4.68%.
Regarding `c1ccc2c(c1)sc1ccccc12`, the Potency entry in test [1] and in [3] was “inactive” each time. In test [8], the activity (max response) was 0.898%.
For the compound `CN1C2CCC(C)(C)C1CC(OC(=O)C(O)(c1cccs1)c1cccs1)C2` (configuration not stated), the Potency result in [1] and in test [3] was “inactive” in each case. For the same compound, the activity (max response) in [8] is -3.56%.
As to `CN(C)NC(=O)CCC(=O)O`, the Potency entry in test [1], in [10] and in test [3] was “inactive” each time.
For `O=C(Oc1ccc([N+](=O)[O-])cc1)N1CCC(C(O)(c2ccc3c(c2)OCO3)c2ccc3c(c2)OCO3)CC1`, the Potency result in test [1], in [5], in test [7] and in [3] was “inactive” each time. Further, in [8], the activity (max response) was 5.03%.
As for `CN(C)[C@@H]1C(=O)C(C(N)=O)=C(O)[C@@]2(O)C(=O)C3=C(O)c4c(O)cccc4[C@@](C)(O)[C@H]3[C@H](O)[C@@H]12`, the Potency entry in test [1], in test [9], in test [11] and in [3] was “inactive” in each case. For the same compound, the activity (max response) in [8] is 4.8%.
With `Nc1ccc(Cl)cc1C(=O)c1ccccc1F`, the Potency entry in test [1] is “inactive”. Further, the activity (max response) in [8] is -12.6%.
On to `COc1nn(CSP(=S)(OC)OC)c(=O)s1`, for which the values for the Potency in test [1] and in test [8] were 38.6 µM (active) and 31.6 µM (active), respectively.
As for `CNC(=O)Oc1cccc2ccccc12`, the Potency entry in [1] is “inactive”. For the same compound, the activity (max response) in [8] was -8.24%.
For the compound `CCOc1ccccc1-n1c(C(C)N2CCN(C(=O)COc3ccc(Cl)cc3)CC2)nc2ccccc2c1=O` (configuration not stated), the Potency is 920 nM (active) and 742 nM (active) in test [1]; 741 nM (active) in test [12]; 1.05 µM (active) in test [13]; 588 nM (active) in test [11]; 891 nM (active) in test [3].
Regarding `COc1ccc(Cc2nccc3cc(OC)c(OC)cc23)cc1OC`, the Potency in test [1] was 6.68 µM (active) and 2.35 µM (active); in test [10] it was 7.5 µM (active) and 2.95 µM (active). The Potency result in test [3] was “inactive”.
In the case of `O=S(=O)(F)Cc1ccccc1`, the Potency entry in [1], in test [4], in [2], in test [11] and in test [3] was “inactive” throughout. The activity (max response) in [8] is 2.11%.
`Cc1c(C(=O)Nc2cccc(C(F)(F)F)c2)cc(-c2ccccc2)n1CCCN1CCOCC1`: in test [1], the Potency is 14.6 µM (active). In addition, in [6], the Potency result is “inactive”.
As to `CSCC[C@@H](NC(=O)[C@@H](Cc1ccccc1)NC(=O)CNC(=O)CNC(=O)[C@@H](N)Cc1ccc(O)cc1)C(=O)O`, the Potency entry in test [1], in test [5], in [6], in [12] and in test [3] was “inactive” throughout. Moreover, in test [8], the activity (max response) is 3.41%.
In the case of `Cc1c(N)nc([C@H](CC(N)=O)NC[C@@H](N)C(N)=O)nc1C(=O)N[C@H](C(=O)N[C@@H](C)[C@H](O)[C@@H](C)C(=O)N[C@@H](C(=O)NCCc1nc(-c2nc(C(=O)NCCC[S+](C)C)cs2)cs1)[C@@H](C)O)C(O[C@H]1O[C@H](CO)[C@H](O)[C@@H](O)[C@H]1O[C@H]1O[C@H](CO)[C@@H](O)[C@H](OC(N)=O)[C@@H]1O)c1cnc[nH]1` (some centres not stated), the Potency entry in [1] and in test [3] was “inactive” each time. Further, the activity (max response) in test [8] was -30.2%.
As to `CC1(C)CC[C@]2(NC(=O)C(C)(F)F)CC[C@]3(C)[C@H](C(=O)C=C4[C@@]5(C)C=C(C#N)C(=O)C(C)(C)[C@@H]5CC[C@]43C)[C@@H]2C1`, the Potency in [1] is 3.32 µM (active); in test [8] it was 4.47 µM (active); in test [3] it was 3980 nM (active).
